Source: PubChem BioAssay
A selection: hits, their analogues and other compounds. The true share with any hit is near 10%.
FLuc inh: inhibitors of firefly (Photinus pyralis) luciferase. hit rate 2.5% among 76,000. AID 1347043. P08659. Potency, µM (doses to about 115 µM), usual class: inhibitors. purified P. pyralis luciferase, luminescence, biochemical; also: nearly all actives have a fitted effect of over 65% in size
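Luminescence read by CCD imager after adding enzyme (10nM final) to wells holding compound, titrated in qHTS. Substrates 10uM each D-luciferin and ATP; buffer 50mM Tris acetate pH 7.5, 10mM Mg acetate, Tween-20, BSA.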
HEK293 tox: kills HEK 293 cells; hit rate 6.6% among 94,000; Potency, µM (highest dose often 115 µM), for the others: at the top dose activity change, negative = cytotoxicity, hits mostly inhibitors; HEK 293 viability, ATP luminescence (CellTiter-Glo), 48-72 h; AID 1345083; also: nearly all actives have a fitted effect of over 60% in size
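Cytotoxicity was scored by loss of ATP-coupled luminescence (CellTiter-Glo) in HEK 293 cells. Compound treatment ran 48 or 72 hr at 37 degree Celsius, 5% CO2, 95% humidity.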
GPT2 inhibitor: inhibitors of human GPT2 alanine aminotransferase | Q8TD30 | Recombinant GPT2, coupled pyruvate oxidase/HRP Amplex Red fluorescence | Potency, µM (series often up to 57.7 µM), for inactives: at the top dose activity change, negative = inhibition, usual class: inhibitors | hit rate 0.25% among 100,000; also: nearly all actives have a fitted effect of over 60% in size
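Recombinant GPT2 (10ng/uL) with 250uM a-KG and 2mM L-alanine, 30 min at room temperature, in HEPES pH 7.5 buffer. Pyruvate detected by pyruvate oxidase/HRP/Amplex Red fluorescence after 30 min in the dark; AOA (50uM) as positive control.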
3T3 cytotox: cytotoxic compounds in NIH 3T3 cells; NIH 3T3 viability, CellTiter-Glo ATP luminescence, 48-72 h; Potency, µM (doses to about 96.7 µM), for the others: top-dose activity change, negative = cytotoxicity, hits mostly inhibitors; hit rate 4.3% among 94,000; also: nearly all actives have a fitted effect of over 55% in size
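Cytotoxicity is measured as loss of cellular ATP: NIH 3T3 cells (400/well) are exposed to compound for 48 or 72 hr at 37 °C, then CellTiter-Glo luminescence is imaged after 10 min at room temperature.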
NPR1 antag: human Npr1 receptor antagonism. P16066. HEK293 hNpr1 GloSensor cGMP, ANP-stimulated luminescence. Potency, µM (doses to about 46.3 µM), for inactives: at the top dose activity change, negative = inhibition, usual class: inhibitors. hit rate 1.6% among 76,000. AID 1347048; calls by dose curve; also: nearly all actives have a fitted effect of over 60% in size
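HEK293 cells stably expressing human Npr1 and cGMP GloSensor pGS-40F, loaded 2 h with 2% GloSensor reagent, given compound 30 min at room temperature. Luminescence read before and 20 min after 0.1 nM hNppA.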
Starred values were filed as active, the others as inactive; i = inactive; ? = inconclusive; . = no result given; ! = a repeat was not active; [ ] = remark or other dose. Unless noted, calls follow the shape of the dose curve; as a rule, active = well fitted curve in the direction sought with a large enough effect; inconclusive = small, poorly fitted or top-dose-only effect, or another doubt; inactive = no such curve, though single readings can be large; an effect the other way counts as inactive or inconclusive. % is scaled to controls: 0 for no effect and ±100 for the full control effect; potency is read from the fitted curve at half-maximal effect.

SMILES	FLuc inh	HEK293 tox	GPT2 inhibitor	3T3 cytotox	NPR1 antag
COc1cccc(-c2cccc(C(=O)N3CCCC3C(=O)NCc3ccccc3F)c2)c1 (stereo unspecified)	.	?	i	?	.
Cc1ccc(Cn2cc(-c3ccncc3)cc2C(=O)NCc2ccc(N(C)C)cc2)cc1	i	44.7µM*	-9.0%	?	0.2%
O=C(NCC1CC1)c1nc2c(o1)CCN(Cc1cccc(O)c1)CC2	?	?	i	100µM*	4.3%[70.6 µM]
COc1ccc(OC)c(NC(=O)CC2=C3CCCCC3N(Cc3ccc(F)cc3)C2=O)c1 (stereo unspecified)	.	?	i	?	.
COc1ccccc1-c1cc2c(ccn2Cc2ccncc2)c(N2CCOCC2)n1	i	?	-14.8%[88.5 µM]	?	-16.0%[70.6 µM]
CCNc1cc(N2CCC(CCC(=O)N3CCN(c4ncccn4)CC3)CC2)ncn1	i	50.1µM*	i	?	?
Cc1nnc(-c2cc(-c3ccccc3Oc3ccccc3)ccn2)n1C	i	89.1µM*	-13.3%[88.5 µM]	?	3.9%[70.6 µM]
O=[S+]([O-])(Nc1cccnc1)c1ccc2c(c1)OCCN(Cc1ccccc1)C2	i	?	1.5%[88.5 µM]	?	?
Cc1ccc(-c2cccc(CN3CCCC3C(=O)NC(C)C)c2)cc1Cl (stereo unspecified)	.	22.4µM*	.	22.4µM*	.
COc1ccc2nc(C[C@@H]3C[C@@H](C(C)C)[C@H](CNC(=O)CCC(=O)O)C=C3C)[nH]c2c1	i	i	-14.5%[88.5 µM]	2.0%[174 µM]	-1.1%[70.6 µM]
C[S+](=O)([O-])c1ccc(-c2cc(C(=O)NCC3CC3)nn3cccc23)cc1	.	?	i	?	.
COc1ccc(Cn2c(=O)c(C(=O)N3CCN(C(=O)Cc4ccc(F)cc4)CC3)nc3cccnc32)cc1	.	?	-16.3%	-22.8%	.
Cc1ccc(NC(=O)Nc2cccc(-c3ccc(N4CCOCC4)nn3)c2)cc1	0.631µM*	?	i	-13.4%	?
COc1ccc(CN2C(=O)CO[C@H](c3ccc(NS(=O)(=O)c4ccc(F)cc4)cc3)[C@H]2CO)cc1	i	-20.1%	2.8%	35.5µM*	1.2%
Cc1cccc(-c2ncc(CN(CCN3CCOCC3)Cc3ccco3)cn2)c1	i	?	-2.2%	-23.1%	5.1%
COc1ccccc1-c1ccc(CN2CCCCC2C(=O)NCC2CC2)cc1 (stereo unspecified)	.	44.7µM*!	.	?	.
O=C(CN1Cc2nc(-c3ccsc3)ccc2OCC1=O)N1CCCC1	i	-21.5%[172 µM]	-3.6%[88.5 µM]	?	-7.9%[70.6 µM]
CCn1nc(CC(C)C)cc1C(=O)N(C)Cc1cccc(-n2cccn2)c1	i	50.1µM*	1.0%	?	-15.2%
CC(=O)NCCNC[C@@H]1C=C(C)[C@H](Cc2nnc(-c3ccccc3)o2)C[C@H]1C(C)C	i	56.2µM*	0.4%[88.5 µM]	89.1µM*	1.2%[70.6 µM]
COc1ccc(CN2CCC(c3nn(Cc4ccccc4)c(=O)[nH]3)CC2)cc1	i	-7.3%	-0.8%	-10.1%	24.6%
CC(C)(C)C(=O)NC1CCN(Cc2ccc(-c3ccsc3)cc2)C1 (stereo unspecified)	.	?	i	?	.
Cc1cccc(O[C@H]2COCCN(c3nc4ccccc4s3)C2)n1	50.1µM*	100µM*	-4.0%[88.5 µM]	?	-16.4%[70.6 µM]
O=C(CCCN1CCN(c2ccc(F)cc2)CC1)NC1c2ccccc2CSc2ccccc21 (stereo unspecified)	.	.	1.22µM*	.	.
COc1ccc(NC(=O)c2cc3c(N(C)Cc4ccccc4)nc(C)cn3n2)cc1	i	?	?	?	5.8%
O=C(Cc1c[nH]c2ncc(-c3cccnc3)cc12)NC1CC1	i	-18.6%[230 µM]	0.2%[88.5 µM]	70.8µM*	1.0%[70.6 µM]
SMILES	FLuc inh	HEK293 tox	GPT2 inhibitor	3T3 cytotox	NPR1 antag
O=C(NCCOc1ccccc1)c1cnc2n1CCN(Cc1ccc3[nH]ccc3c1)CC2	i	?	i	?	-0.4%[70.6 µM]
Cn1ncc2c(C(=O)Nc3ccc(F)cc3)cc(-c3ccccc3C(F)(F)F)nc21	.	28.2µM*	.	?	.
O=C(Nc1ccc(C(F)(F)F)cc1)N1CCCC(Cn2c(C3CC3)nc3cccnc32)C1 (stereo unspecified)	i	39.8µM*	i	31.6µM*	-18.7%
O=C(NCCc1ccccc1)c1ccc2nnc(-c3cccnc3)n2c1	.	?	-4.6%[88.5 µM]	-14.3%[138 µM]	.
CCN1C(=O)C2CC3(CCN(Cc4ccc5[nH]ccc5c4)CC3)CN2C1=O (stereo unspecified)	i	-1.6%	-4.7%	-2.0%	4.4%
COc1ccccc1-c1ccc(CN2CCCCC2C(=O)NCCc2ccccc2)cc1 (stereo unspecified)	.	39.8µM*	-8.4%	39.8µM*	.
CC(C)NC(=O)N(C1CC1)C1CCOC2(CCN(C(=O)c3ccco3)CC2)C1 (stereo unspecified)	.	-15.3%	?	-22.4%	.
CCOC1CCOC2(CCN(C(=O)Cc3ccccc3)CC2)C1 (stereo unspecified)	.	-24.3%	3.6%	-11.4%	.
CN1c2cc(C(=O)Nc3ccc(Br)cc3)ccc2C(=O)N2CCCCCC21 (stereo unspecified)	?	35.5µM*	i	?	-28.0%
Cc1ccccc1-c1[nH]nc2ncc(-c3ccsc3)nc12	i	31.6µM*	1.7%[88.5 µM]	?	-13.3%[70.6 µM]
Cc1nnc2ccc(N3CCCN(C(=O)c4ccccc4Cl)CC3)nn12	.	i	.	i	.
CCCc1cc(N2CCC(NCCOC(C)C)CC2)nc(C)n1	i	-9.8%	-8.3%	-4.0%	6.6%
O=C(Cc1cccc(Cl)c1)N1CCC(n2cc(-c3nc(-c4ccccc4)no3)nn2)CC1	i	-12.3%	-14.1%	-15.9%	0.0%
COc1ccc(NC(=O)c2cc3n(n2)CC(c2ccc4c(c2)OCO4)OC3)cc1 (stereo unspecified)	?	44.7µM*	i	?	11.2µM*
CC(C)NC(=O)C1CCCN(Cc2cccc(-c3ccsc3)c2)C1 (stereo unspecified)	.	44.7µM*	.	?	.
COc1ccc(CN2C(=O)COC[C@@H]2[C@H](O)c2ccc(NC(=O)c3ccc(C(C)(C)C)cc3)cc2)cc1	14.1µM*	28.2µM*	-0.1%	22.4µM*	2.8%
O=C(O)CCn1ncc2cc(OC3CCN(C(=O)Oc4ccccc4Cl)CC3)ccc21	i	-25.9%	1.4%	8.91µM*	.
COc1ccccc1-c1cn2c(n1)CO[C@@H](CNCc1ccc(F)cc1)C2	i	70.8µM*	-22.5%[88.5 µM]	?	9.0%[70.6 µM]
